Source: PubChem BioAssay
The source made the active and inactive calls. Unless noted, no rule for the calls is given here.

Tests used:
[1] = reduced mouse 2C T cell binding to pMHC/ICAM-1 vesicles – MLPCN validation set, flow cytometry, LFA-1/ICAM-1 modulator project, pilot screen (AID 2523;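 active = response below a set limit, under 55% cells CD8-positive and vesicle-bound, and CD8 cells' 90th-percentile brightness under 279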;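 as to vesicle binding response: mean PE anti-B7-1 fluorescence of CD8+ cells relative to row control; 100% = QL9-loaded vesicles with DMSO vehicle in the same plate row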); conditions: 2C mouse CD8+ T cells, at 7 µM, stronger effect = lower value; double positive events: measured here: CD8+/vesicle+ event percentage
[2] = biological target: Integrin beta-1 (Homo sapiens) + Integrin alpha-4 (Homo sapiens) (UniProt P13612+P05556); assay: alpha4beta1 integrin LIBS antibody binding reduction – U937 cells, HUTS-21 mAb, flow cytometry, validation set, VLA-4 allosteric modulator project, pilot screen (AID 2674;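 active = inhibition above 50%, about 3 SD of the validation set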;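 also: antibody binding induced by the VLA-4 ligand LDV present at three times its Kd; 0% = LDV ligand with antibody and no compound and 100% = antibody without LDV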); conditions: HUTS-21 LIBS mAb binding, at 6.7 µM, stronger effect = higher value
Chain of Integrin beta-1 (Homo sapiens) + Integrin alpha-4 (Homo sapiens) (P05556 whole entry, looked up): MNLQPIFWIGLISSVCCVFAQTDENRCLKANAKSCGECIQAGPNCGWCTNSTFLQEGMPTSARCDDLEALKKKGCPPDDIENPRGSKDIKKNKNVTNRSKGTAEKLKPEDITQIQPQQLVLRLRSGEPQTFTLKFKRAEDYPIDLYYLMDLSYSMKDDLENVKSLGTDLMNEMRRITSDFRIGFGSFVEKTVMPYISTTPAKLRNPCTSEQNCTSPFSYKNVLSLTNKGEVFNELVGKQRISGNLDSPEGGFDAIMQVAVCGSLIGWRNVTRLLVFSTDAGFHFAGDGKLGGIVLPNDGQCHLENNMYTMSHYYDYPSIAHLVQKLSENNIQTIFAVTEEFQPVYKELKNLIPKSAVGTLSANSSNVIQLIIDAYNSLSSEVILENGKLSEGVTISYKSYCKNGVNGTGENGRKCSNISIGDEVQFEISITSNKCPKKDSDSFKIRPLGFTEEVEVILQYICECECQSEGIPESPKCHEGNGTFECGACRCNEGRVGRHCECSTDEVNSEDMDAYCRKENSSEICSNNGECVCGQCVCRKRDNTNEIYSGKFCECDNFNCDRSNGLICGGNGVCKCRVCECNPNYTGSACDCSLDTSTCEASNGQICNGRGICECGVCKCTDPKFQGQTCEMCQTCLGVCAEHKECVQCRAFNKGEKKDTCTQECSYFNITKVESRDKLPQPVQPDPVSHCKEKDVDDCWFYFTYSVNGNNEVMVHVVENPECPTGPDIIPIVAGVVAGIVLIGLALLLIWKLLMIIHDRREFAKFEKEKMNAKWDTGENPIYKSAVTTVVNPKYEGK
Chain of Integrin beta-1 (Homo sapiens) + Integrin alpha-4 (Homo sapiens) (P13612 whole entry, looked up): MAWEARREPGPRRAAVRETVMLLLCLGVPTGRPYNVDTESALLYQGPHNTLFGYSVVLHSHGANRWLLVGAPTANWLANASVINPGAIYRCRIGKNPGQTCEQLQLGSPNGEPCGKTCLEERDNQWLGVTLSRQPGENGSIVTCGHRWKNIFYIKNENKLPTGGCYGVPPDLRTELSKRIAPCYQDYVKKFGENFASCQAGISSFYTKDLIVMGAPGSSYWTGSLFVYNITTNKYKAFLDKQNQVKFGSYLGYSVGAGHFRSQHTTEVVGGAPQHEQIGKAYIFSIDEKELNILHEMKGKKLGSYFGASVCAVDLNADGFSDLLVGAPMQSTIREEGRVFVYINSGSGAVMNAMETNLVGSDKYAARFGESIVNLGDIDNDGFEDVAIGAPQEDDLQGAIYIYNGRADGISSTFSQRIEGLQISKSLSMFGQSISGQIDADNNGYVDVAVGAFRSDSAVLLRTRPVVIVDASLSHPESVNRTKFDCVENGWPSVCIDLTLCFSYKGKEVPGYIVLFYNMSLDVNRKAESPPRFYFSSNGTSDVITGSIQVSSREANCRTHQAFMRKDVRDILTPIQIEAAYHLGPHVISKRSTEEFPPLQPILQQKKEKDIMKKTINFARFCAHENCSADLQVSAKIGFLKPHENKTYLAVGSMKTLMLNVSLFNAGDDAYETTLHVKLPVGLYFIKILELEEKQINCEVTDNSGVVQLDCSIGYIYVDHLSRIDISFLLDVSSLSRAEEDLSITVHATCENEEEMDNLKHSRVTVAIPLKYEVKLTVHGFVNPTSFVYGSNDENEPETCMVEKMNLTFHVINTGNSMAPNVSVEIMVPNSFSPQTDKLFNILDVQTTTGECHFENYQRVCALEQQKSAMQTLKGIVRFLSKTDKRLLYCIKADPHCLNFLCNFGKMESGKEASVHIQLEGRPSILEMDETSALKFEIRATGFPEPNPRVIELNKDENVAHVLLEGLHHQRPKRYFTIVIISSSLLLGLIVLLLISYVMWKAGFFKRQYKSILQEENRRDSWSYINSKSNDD

[3] = calorie-restriction mimetic ROS inhibitors, yeast – validation compound set, pilot screen (AID 2706;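 active = superoxide response below 65% of plate, a cut near 3 SD across the whole screen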;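 also: yeast exposed to compound for one week at 30 degrees C before staining; 100% = mean of all compound wells on the same plate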); conditions: S. cerevisiae aging, superoxide DHE fluorescence; at 10 µM; stronger effect = lower value
[4] = biological target: Beta-adrenergic receptor kinase 1 (Homo sapiens) (UniProt P25098); assay: GRK2 binders displacing RNA aptamer, biochemical, validation, human GRK2, bead flow cytometry (AID 488806;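 active = aptamer binding inhibition above 30%, about 3 SD of noise from non-fluorescent compounds; inactive = inhibition at or below 30%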); conditions: bead-bound GRK2, FAM-aptamer displacement, at 10 µM, stronger effect = higher value
[5] = biological target: AP-2 complex subunit beta (Homo sapiens) (UniProt P63010); assay: beta-arrestin/AP2 interaction blockers – biochemical, validation set, GST-AP2 beads, flow cytometry, pilot screen (AID 504541;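 active = inhibition above 54%, about 3 SD of non-fluorescent compounds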;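 also: AP2 carries R879A mutation and is captured from E. coli lysate; bead-bound FITC arrestin peptide fluorescence measuring arrestin peptide binding to AP2; 0% = DMSO wells and 100% = excess unlabeled arrestin peptide control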); conditions: FITC arrestin peptide, at 10 µM, stronger effect = higher value
Chain of AP-2 complex subunit beta (Homo sapiens) (P63010 whole entry, looked up, one chain of several): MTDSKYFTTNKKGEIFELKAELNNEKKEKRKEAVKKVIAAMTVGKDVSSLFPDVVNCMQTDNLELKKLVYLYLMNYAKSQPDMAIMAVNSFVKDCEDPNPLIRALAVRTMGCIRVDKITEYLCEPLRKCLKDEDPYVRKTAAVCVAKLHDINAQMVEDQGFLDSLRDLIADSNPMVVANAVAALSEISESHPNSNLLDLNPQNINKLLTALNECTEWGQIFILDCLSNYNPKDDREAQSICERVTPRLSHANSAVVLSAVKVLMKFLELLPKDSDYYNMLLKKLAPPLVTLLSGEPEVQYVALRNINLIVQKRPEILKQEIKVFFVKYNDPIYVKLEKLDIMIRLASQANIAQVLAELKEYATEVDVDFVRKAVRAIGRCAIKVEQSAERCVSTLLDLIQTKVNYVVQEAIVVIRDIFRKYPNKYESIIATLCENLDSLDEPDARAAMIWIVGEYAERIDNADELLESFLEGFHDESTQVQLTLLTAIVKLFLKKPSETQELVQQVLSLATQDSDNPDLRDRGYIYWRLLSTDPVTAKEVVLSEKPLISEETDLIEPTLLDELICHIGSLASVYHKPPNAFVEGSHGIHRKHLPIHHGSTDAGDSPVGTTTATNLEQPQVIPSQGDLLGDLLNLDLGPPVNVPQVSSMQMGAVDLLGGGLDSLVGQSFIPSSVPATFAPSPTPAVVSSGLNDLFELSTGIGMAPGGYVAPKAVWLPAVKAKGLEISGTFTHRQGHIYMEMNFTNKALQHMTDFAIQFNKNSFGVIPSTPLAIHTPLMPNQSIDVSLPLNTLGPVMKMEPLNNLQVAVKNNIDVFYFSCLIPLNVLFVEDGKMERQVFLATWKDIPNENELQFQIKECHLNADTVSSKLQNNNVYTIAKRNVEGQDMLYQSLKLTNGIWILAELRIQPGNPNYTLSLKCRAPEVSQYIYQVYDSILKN

[6] = cytosolic pH regulators acting via V-ATPase – S. cerevisiae, pHLuorin, HTS validation (AID 504600; in the data active = response above about 15%;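 also: plate controls were DMSO for no effect and reference compound for full effect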); conditions: V-ATPase proton transport, at 10 µM, stronger effect = higher value
[7] = system: anti-desmoglein-3 scFv antibody binding to human DSG3; assay: blockers of pathogenic pemphigus antibody–desmoglein-3 binding – biochemical, validation compound set, bead-based, flow cytometry, pilot screen (AID 588368;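 active = binding below the plate cutoff, the plate median minus 3 SD, with a reading above zero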;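 also: signal is the median channel fluorescence of bead-bound GFP antibody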); conditions: Protein G beads, DSG3-Fc, scFv-GFP binding, at 10 µM, stronger effect = lower value
[8] = system: Botulinum neurotoxin type F light chain protease (Clostridium botulinum); assay: Clostridium botulinum type F light chain protease inhibitors, microsphere substrate cleavage, validation (AID 588459); conditions: multiplex microsphere protease substrate cleavage assay, flow cytometry; at 10 µM; stronger effect = higher value
[9] = biological target: Botulinum neurotoxin type A (Clostridium botulinum) (UniProt P0DPI0); assay: BoNT/A light chain protease inhibitors, biochemical, multiplex microsphere flow cytometry, validation set (AID 588460); conditions: at 10 µM, stronger effect = higher value
Chain of Botulinum neurotoxin type A (Clostridium botulinum) (P0DPI0 whole entry, looked up): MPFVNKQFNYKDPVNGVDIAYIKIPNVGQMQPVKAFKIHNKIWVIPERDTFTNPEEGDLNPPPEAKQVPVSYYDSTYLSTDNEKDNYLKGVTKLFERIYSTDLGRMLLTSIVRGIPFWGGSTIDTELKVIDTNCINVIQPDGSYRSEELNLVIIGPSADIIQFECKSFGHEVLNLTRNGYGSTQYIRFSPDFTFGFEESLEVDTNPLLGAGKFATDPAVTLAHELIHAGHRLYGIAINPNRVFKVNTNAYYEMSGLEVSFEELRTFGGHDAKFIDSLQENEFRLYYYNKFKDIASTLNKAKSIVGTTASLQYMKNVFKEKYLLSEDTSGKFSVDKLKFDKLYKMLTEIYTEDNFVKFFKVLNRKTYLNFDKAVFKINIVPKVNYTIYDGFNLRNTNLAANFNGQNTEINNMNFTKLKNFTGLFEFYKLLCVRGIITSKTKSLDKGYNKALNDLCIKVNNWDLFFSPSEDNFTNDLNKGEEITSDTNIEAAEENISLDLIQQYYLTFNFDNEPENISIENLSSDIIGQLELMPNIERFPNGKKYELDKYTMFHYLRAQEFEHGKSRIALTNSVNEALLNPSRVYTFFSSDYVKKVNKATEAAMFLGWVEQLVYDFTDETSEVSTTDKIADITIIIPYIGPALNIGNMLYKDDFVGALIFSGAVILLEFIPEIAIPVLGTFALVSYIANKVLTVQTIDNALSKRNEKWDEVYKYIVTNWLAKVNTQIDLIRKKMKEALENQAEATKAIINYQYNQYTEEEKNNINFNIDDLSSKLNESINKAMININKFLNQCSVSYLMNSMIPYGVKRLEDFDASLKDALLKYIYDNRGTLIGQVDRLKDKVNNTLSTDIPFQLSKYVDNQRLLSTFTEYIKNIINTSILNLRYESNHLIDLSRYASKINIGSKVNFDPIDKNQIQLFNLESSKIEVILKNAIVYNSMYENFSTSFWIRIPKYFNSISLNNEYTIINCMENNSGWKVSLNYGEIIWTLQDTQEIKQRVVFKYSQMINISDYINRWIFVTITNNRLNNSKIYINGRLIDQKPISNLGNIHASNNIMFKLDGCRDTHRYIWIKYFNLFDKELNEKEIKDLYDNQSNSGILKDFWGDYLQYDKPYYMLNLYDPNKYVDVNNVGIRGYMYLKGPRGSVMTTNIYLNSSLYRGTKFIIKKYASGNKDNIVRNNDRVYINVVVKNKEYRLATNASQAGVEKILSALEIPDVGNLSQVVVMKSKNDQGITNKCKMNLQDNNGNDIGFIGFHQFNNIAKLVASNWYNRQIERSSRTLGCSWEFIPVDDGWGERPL

[10] = biological target: Lethal factor (Bacillus anthracis) (UniProt P15917); assay: Bacillus anthracis lethal factor inhibition, microsphere flow cytometry protease assay, validation at 10 µM (AID 588461); conditions: multiplex microsphere protease cleavage assay, stronger effect = higher value
Chain of Lethal factor (Bacillus anthracis) (P15917 whole entry, looked up): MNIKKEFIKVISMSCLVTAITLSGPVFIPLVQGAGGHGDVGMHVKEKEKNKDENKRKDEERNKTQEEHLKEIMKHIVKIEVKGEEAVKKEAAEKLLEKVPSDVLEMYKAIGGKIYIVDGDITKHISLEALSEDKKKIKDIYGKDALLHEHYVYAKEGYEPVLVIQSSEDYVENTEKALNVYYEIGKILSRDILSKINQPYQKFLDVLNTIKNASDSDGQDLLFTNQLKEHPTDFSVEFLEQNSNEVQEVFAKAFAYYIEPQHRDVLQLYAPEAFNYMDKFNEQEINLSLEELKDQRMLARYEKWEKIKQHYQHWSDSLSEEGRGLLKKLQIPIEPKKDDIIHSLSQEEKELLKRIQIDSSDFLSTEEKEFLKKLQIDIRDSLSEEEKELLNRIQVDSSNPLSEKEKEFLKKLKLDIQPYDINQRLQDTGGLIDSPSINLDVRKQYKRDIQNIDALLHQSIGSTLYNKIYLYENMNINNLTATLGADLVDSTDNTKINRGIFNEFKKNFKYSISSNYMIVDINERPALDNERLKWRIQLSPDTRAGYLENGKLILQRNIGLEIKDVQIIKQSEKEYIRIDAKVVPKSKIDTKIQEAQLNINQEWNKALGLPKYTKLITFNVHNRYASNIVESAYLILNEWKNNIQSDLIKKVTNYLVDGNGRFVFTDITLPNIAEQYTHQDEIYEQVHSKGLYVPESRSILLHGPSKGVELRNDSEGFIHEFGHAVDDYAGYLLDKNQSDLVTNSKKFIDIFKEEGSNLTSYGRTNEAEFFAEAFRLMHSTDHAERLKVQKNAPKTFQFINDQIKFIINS

[11] = Nile Red efflux blockade in pump-expressing yeast – validation compound set, multiplex, phenotypic, pilot screen (AID 588506;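 active = efflux inhibition above 0.42, the validation set average plus 4 SD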;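 also: Nile Red retained in cells so higher fluorescence means more efflux inhibition; 0 = negative control wells and 1 = enniatin B 25 µM full block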); conditions: S. cerevisiae pump-expressing triplex, Nile Red efflux flow cytometry; at 10 µM; stronger effect = higher value
[12] = biological target: ATP-binding cassette sub-family B member 6 (Homo sapiens) (UniProt Q9NP58); assay: blockers of ABCB6-driven porphyrin uptake – K562-ABCB6 cells, flow cytometry, validation set, pilot screen (AID 588550;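 active = inhibition above the screen-wide mean plus 3 SD, about 51%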;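 also: 0% = DMSO wells and 100% = benzethonium chloride 70 µM positive control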); conditions: K562-ABCB6 porphyrin accumulation, 1 h, at 10 µM, stronger effect = higher value
[13] = AML differentiation inducers, ER-HoxA9 marrow cells – cell-based, GFP/MAC1 double positive, flow cytometry, validation set, primary screen (AID 588685;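 active = differentiation response of at least 50%, scaled between solvent and reference control, from cells with both markers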;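 also: compound exposure lasts four days before antibody staining and flow analysis; 0% = DMSO wells and 100% = 5 µM fulvestrant positive control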); conditions: stronger effect = higher value

SMILES: CCC(COC(=O)c1cc(OC)c(OC)c(OC)c1)(c1ccccc1)N(C)C (stereo not given)
- double positive events [1]: 73.3%
- vesicle binding response [1]: 306% (inactive)
- inhibition [2]: 1.44% (inactive)
- superoxide response (% of plate) [3]: 93.6% (inactive)
- aptamer binding inhibition [4]: 1% (inactive)
- inhibition [5]: -3.75% (inactive)
- response [6]: -2.48% (inactive)
- binding (% of control) [7]: 98.7% (inactive)
- inhibition [8]: -3.5% (inactive)
- inhibition [9]: -2.8% (inactive)
- inhibition [10]: -8.8% (inactive)
- efflux inhibition (fraction of control) [11]: 0.04 (inactive)
- inhibition [12]: 15% (inactive)
- differentiation response [13]: -3.02% (inactive)

SMILES: CC(=O)OCC(=O)[C@@]12OC(C)(C)O[C@@H]1C[C@H]1[C@@H]3C[C@H](F)C4=CC(=O)C=C[C@]4(C)[C@@]3(F)[C@@H](O)C[C@@]12C
- inhibition [8]: -3.5% (inactive)
- inhibition [9]: -1.4% (inactive)

SMILES: O=C1CSC2N1CCNC21CCCCC1 (stereo not given)
- double positive events [1]: 64.1%
- vesicle binding response [1]: 191% (inactive)
- inhibition [2]: -31.6% (inactive)
- aptamer binding inhibition [4]: 0% (inactive)
- inhibition [5]: 4.77% (inactive)
- response [6]: 2.26% (inactive)
- binding (% of control) [7]: 112% (inactive)
- inhibition [8]: -1% (inactive)
- inhibition [9]: 1% (inactive)
- inhibition [10]: -3.4% (inactive)
- efflux inhibition (fraction of control) [11]: 1.11 (active)
- inhibition [12]: 42% (inactive)
- differentiation response [13]: 28.6% (inactive)

SMILES: CC(N=C(NC#N)Nc1ccncc1)C(C)(C)C (stereo not given)
- inhibition [8]: 0.4% (inactive)
- inhibition [9]: 2.3% (inactive)

SMILES: CC12CN3CC(c4ccccc4)(CN(C1)C31CCCCC1)C2=O
- double positive events [1]: 60.1%
- vesicle binding response [1]: 232% (inactive)
- inhibition [2]: 9.13% (inactive)
- superoxide response (% of plate) [3]: 90.5% (inactive)
- aptamer binding inhibition [4]: 4% (inactive)
- inhibition [5]: -0.95% (inactive)
- response [6]: 0.31% (inactive)
- binding (% of control) [7]: 99.5% (inactive)
- inhibition [8]: 2.1% (inactive)
- inhibition [9]: -0.1% (inactive)
- inhibition [10]: -2.8% (inactive)
- efflux inhibition (fraction of control) [11]: -0.03 (inactive)
- inhibition [12]: -51% (inactive)
- differentiation response [13]: 13.6% (inactive)
